40 molecules from article PMC8159961, “Exploring protein hotspots by optimized fragment pharmacophores” (Nature Communications, 2021) can be followed below.

The structures appear in SMILES notation.

The assay addresses thrombin (human, UniProt P00734). The assay can be described thus: primary screen, binary call; higher = more effect of the substance. The arrangement: screenings were carried out in duplicate in one independent experiment. Particulars: 200 µM; call rule not given here. The procedure:
Protease inhibitory assays were performed in transparent microtiter plates in a final volume of 200 µL with the use of chromogenic substrates. The reaction rates in the absence and in the presence of the inhibitor were measured; screenings were carried out in duplicate in one independent experiment and Ki values were determined in triplicate in two independent experiments.
Regarding `O=C(O)CC1CCC(=O)N1` (stereo not shown), the Thrombin was 0 (inactive).

With `Cn1c(CO)nc2ccccc21`, the Thrombin is 0 (inactive).

As to `N#Cc1ccc2ncsc2c1`, the Thrombin was 0 (inactive).

Consider `Brc1ccc(-c2ccon2)cc1`, for which the Thrombin was 0 (inactive).

`NC(=O)N1CCC(C(=O)O)CC1`: the Thrombin is 1 (active).

`COC(=O)c1c(C)nc(C2CC2)[nH]c1=O`: the Thrombin is 0 (inactive).

Consider `CN(C)c1cc(CN)ccn1`, for which the Thrombin is 0 (inactive).

As for `N[C@H]1c2ccccc2C[C@H]1CO`, the Thrombin was 0 (inactive).

As to `O=c1[nH]ncc2c1oc1ccccc12`, the Thrombin was 0 (inactive).

Regarding `Nc1nnc(-c2cccs2)[nH]1`, the Thrombin was 1 (active).

Regarding `O=C1CCC(=O)N(c2ccccc2)N1`, the Thrombin is 0 (inactive).

As for `O=C1CSC(Nc2ccc(F)cc2)=N1`, the Thrombin is 0 (inactive).

As to `c1cnc2c(c1)NCCC2`, the Thrombin is 0 (inactive).

For the molecule `Cc1ccc(-c2ccc(O)cc2)cc1`, the Thrombin was 0 (inactive).

`O=C(CN1CCCC1)c1ccccc1Cl`: the Thrombin was 0 (inactive).

For `O=c1[nH]c2c(s1)CCC2`, the Thrombin is 0 (inactive).

For `COc1ccc(CN2CCNCC2)cc1F`, the Thrombin was 0 (inactive).

With `CC(=O)c1ccc2c(c1)CNCC2`, the Thrombin was 0 (inactive).

Consider `CC(CN)N1CCc2sccc2C1` (stereo not shown), for which the Thrombin was 0 (inactive).

Take `O=C(c1ccncc1)N1CCNCC1`: the Thrombin is 0 (inactive).

For `Cn1c(N)nc2ccccc21`, the Thrombin was 0 (inactive).

With `O=C1NC(=O)/C(=C\c2cccs2)N1`, the Thrombin was 0 (inactive).

`O=C(O)C1CCN(c2ncccn2)CC1`: the Thrombin was 1 (active).

Regarding `Cc1ccc(CCNc2ccccc2)cn1`, the Thrombin is 0 (inactive).

In the case of `COc1ccccc1N1CCNCC1`, the Thrombin is 0 (inactive).

Consider `O=C1NC(=O)C2(CCc3ccccc32)N1` (stereo not shown), for which the Thrombin was 0 (inactive).

In the case of `Cc1cnc(C(F)(F)F)cn1`, the Thrombin was 0 (inactive).

As for `CS(=O)(=O)c1ccc(N2CCNCC2)cc1`, the Thrombin is 0 (inactive).

Consider `Cc1cc(C)c2c(=O)[nH]n(C)c2n1`, for which the Thrombin was 0 (inactive).

Regarding `FC1(F)CNCC(F)(F)O1`, the Thrombin is 0 (inactive).

Regarding `CC1C(=O)NC(=O)N1c1ccc(Cl)cc1` (stereo not shown), the Thrombin is 0 (inactive).

Regarding `Oc1ccccc1N1CCCCC1`, the Thrombin was 0 (inactive).

For `COc1ccccc1CC1CCNCC1.Cl`, the Thrombin was 0 (inactive).

Take `O=C(Nc1ccccc1)C1CC1`: the Thrombin was 0 (inactive).

Consider `O=C1NC2(CCCC2)Nc2ccccc21`, for which the Thrombin was 0 (inactive).

In the case of `CN1CC(=O)NC1=O`, the Thrombin is 0 (inactive).

Regarding `CC1CCc2sc(C(=O)O)cc2C1` (stereo not shown), the Thrombin was 1 (active).

As to `Cc1nccn1Cc1cccc(C#N)c1`, the Thrombin was 0 (inactive).

`O=C(O)c1ccc(CN2CCOCC2)cc1`: the Thrombin is 0 (inactive).

Consider `O=C(NC1CC1)c1ccccc1O`, for which the Thrombin is 0 (inactive).
